Pf growth 96h – Primary qHTS for delayed death inhibitors of the malarial parasite plastid, 96 hour incubation; P. falciparum luciferase reporter growth, 96 h; AID 504834, 2011; 320,000 compounds, 6.9% hits; Potency, µM (series often up to 28.7 µM), for inactives: at the highest dose activity change, negative = inhibition, most hits filed as inhibitors; also: % is scaled to controls: 0 for no effect and ±100 for the full control effect
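Infected RBCs, 2% Hct / 0.05% parasitemia final; luciferase-reporter P. falciparum; cpd 96 h, 37 C, 5% CO2; luciferase detection reagent; luminescence.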
AMA1 RON2 block – qHTS for Inhibitors of AMA1-RON; Towards Development of Antimalarial Drug Lead: Primary Screen | 360,000 compounds, 0.2% hits | Potency, µM (doses to about 58.2 µM), inactives show at the highest dose activity change, negative = inhibition, usual class: inhibitors | AlphaScreen AMA1-biotinylated RON2 peptide binding | Plasmodium falciparum AMA1 (3D7) - RON2 peptide interaction;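 also: 0% = vehicle wells and -100% = peptide control; nearly all actives have a fitted effect of over 45% in size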
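AMA1 (3D7) with his tag at 25 nM final met compounds first, then biotinylated RON2 peptide at 25 nM; detection used donor plus acceptor beads, 10 µg/mL apiece, read by AlphaScreen after 30 min at room temperature.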
Pf growth 48h – Primary qHTS for delayed death inhibitors of the malarial parasite plastid, 48 hour incubation; P. falciparum luciferase growth in erythrocytes, 48 h; Potency, µM (doses to about 28.7 µM), inactives show at the top dose activity change, negative = inhibition, actives largely listed as inhibitors; 310,000 compounds, 5.9% hits; also: % is scaled to controls: 0 for no effect and ±100 for the full control effect
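Erythrocytes infected with P. falciparum carrying an integrated firefly luciferase reporter (2% hematocrit, 0.1% parasitemia final) were exposed to compounds in RPMI 1640 with 0.5% Albumax at 37 C, 5% CO2. Growth inhibition was scored as reduced luminescence.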
NS1 function inh – qHTS Assay for Inhibitors of Influenza NS1 Protein Function | Potency, µM (doses to about 46.1 µM), for inactives: at the highest dose activity, positive = more growth | 270,000 compounds, 0.4% hits; calls by dose curve; also: actives are rising curves; nearly all actives have a fitted effect of over 50% in size
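OD600 was taken as the measure of yeast growth restored by compound in an NS1-expressing S. cerevisiae strain. Cells had been washed out of glucose medium and diluted 1:100 into galactose -URA medium, pH 6.0.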
Sm TGR block – qHTS Assay for the Inhibitors of Schistosoma Mansoni Peroxiredoxins; Potency, µM (highest dose often 114 µM), for the others: at the top dose activity change, negative = inhibition, actives largely listed as inhibitors; purified TGR, DTNB reduction, TNB absorbance 405 nm; 360,000 compounds, 3% hits; Schistosoma mansoni thioredoxin glutathione reductase (TGR), Q962Y6; AID 485364, 2010; also: % is scaled to controls: 0 for no effect and ±100 for the full control effect; nearly all actives have a fitted effect of over 60% in size
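TGR 20 nM + NADPH 100 uM (dispensed conc.), cpd preinc 15 min RT; start with NADPH (500 uM addition) then DTNB (15 mM addition). Kinetic TNB absorbance, 405 nm filter. Four-parameter Hill fit across titration.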
* hit, by the source's call; ? = inconclusive; · = no result shown; ! = a repeat was not active; [ ] = dose if it differs, or a comment. A selection: hits, their analogues and other compounds. The true share with any hit is near 11%. Unless noted, calls follow the shape of the dose curve; as a rule, active = well fitted curve in the direction sought with a large enough effect; inconclusive = small, poorly fitted or top-dose-only effect, or another doubt; inactive = no such curve, though single readings can be large; an effect the other way counts as inactive or inconclusive. Potency is read from the fitted curve at half-maximal effect.

SMILES	Pf growth 96h	AMA1 RON2 block	Pf growth 48h	NS1 function inh	Sm TGR block
CS(=O)(=O)c1cccc(-c2nnc(NC(=O)c3ccc(S(=O)(=O)N4CCCC4)cc3)o2)c1	13.1µM*	71.4%	?	·	4.9%
O=C(Cc1coc2ccc3ccccc3c12)N1CCN(c2ncccn2)CC1	8.28µM*	3.0%	?	-9.0%	0.0%
CC(=O)Nc1ccc(OCCC[n+]2ccccc2)cc1	30.0%	-1.0%	-4.0%	1.1%	0.0%
COC(=O)[C@]1(CC(C)C)N[C@H](c2ccc(-c3ccc(OC)cc3)cc2)[C@@H]2C(=O)N(C)C(=O)[C@@H]21	?	8.6%	?	·	-26.1%
CN(C)S(=O)(=O)c1cc(NC(=O)c2cc(=O)c3ccccc3o2)ccc1Cl	?	-9.4%	10.4µM*	22.0%	3.9%
CCOC(=O)c1ccc(-c2c(-c3ccccc3OC)sc3cc4c(cc23)OCO4)cc1F	?	42.2%	1.85µM*	·	-16.0%
Cc1ccc2oc(=O)cc(CN3CCC(C)CC3)c2c1	5.86µM*	-1.5%	?	-9.8%	-2.4%
O=C1C(Cl)=C(N2CCCCCC2)C(=O)N1c1ccc(Cl)cc1	142.2%	73.6%	?	-8.3%	-18.6%
COc1cc2c(cc1OC)C(COc1cccc(C(F)(F)F)c1)NCC2 (centres undefined)	-19.1%	-0.5%	?	8.6%	-25.1%
CN1CCN(C(=O)c2cnn3c(C(F)(F)F)cc(-c4ccc5c(c4)OCO5)nc23)CC1	-27.6%	-7.4%	-24.7%	0.6%	4.3%
O=C(O)c1ccccc1C(=O)N1CC=C(c2ccccc2)CC1	37.4%	-2.6%	?	-1.5%	35.5µM*
O=C(NC1CC1)C1=C[C@@H](c2ccc(Br)cc2)C[C@@H](OCCCCO)O1	-16.9%	1.2%	0.1%	-4.1%	-8.8%
COc1cccc(NC(=O)CSc2nc3n[nH]c(C)c3c(=N)n2-c2cccc(OC)c2)c1	171.7%	0.2%	10.4µM*	9.6%	10.6%
N#CCC(=O)N/N=C/c1cc(Br)ccc1OCc1cccc2ccccc12	?	12.1%	13.1µM*	18.7%	15.8%
C[C@H](O)[C@@H]1C(=O)N2CCc3ccc(-c4ccccc4)cc3[C@@H]2C[C@@H]1N(C)C(=O)c1ccco1	·	13.7%	·	·	·
C=CCNC(=O)/C(C#N)=C/c1ccccc1[N+](=O)[O-]	15.6%	4.6%	-1.8%	-9.3%	-0.1%
COc1ccc(CCNC(=O)c2ccc(Cl)cc2)cc1OC	?	40.5%	0.5%	-7.2%	2.9%
COc1ccc(-n2c(C)nc3c(cnn3-c3ccc(C)c(C)c3)c2=O)cc1	10.4µM*	-3.0%	·	-90.2%	0.7%
c1ccn2cc(-c3ccc4c(c3)OCO4)cc2c1	0.8%	-7.1%	?	7.5%	44.7µM*
N=C(N)SCc1nc(-c2ccc(Cl)cc2)no1	·	·	·	-5.6%	·
COc1ccc(NC(=O)CN2CCN(c3nc(-c4cccc(OC)c4)cs3)CC2)cc1	42.8%	-8.6%	8.28µM*	22.5%	0.2%
CCOc1ccccc1N1CCN(c2nc3ccccc3nc2C(C#N)C(=O)OC(C)C)CC1 (centres undefined)	?	-18.9%	-10.9%	0.0%	4.6%
CC1(C)C2CCC1(C)C(OCC[N+](C)(C)CC(=O)OC1CCCCC1)C2 (centres undefined)	0.522µM*	7.5%	1.47µM*	8.3%	-4.6%
CN(CCc1cnn(C)c1)Cc1cn(C)nc1-c1ccc2c(c1)OCCO2	0.0%	-4.4%	23.5%	-0.6%	2.3%[57.1 µM]
CCOC(=O)c1ccc(NC(=O)CC2C(=O)N(c3ccc(F)cc3)C(=O)N2Cc2ccc3c(c2)OCO3)cc1 (centres undefined)	·	·	·	·	-2.5%
SMILES	Pf growth 96h	AMA1 RON2 block	Pf growth 48h	NS1 function inh	Sm TGR block
O=C(CC1SC(N2CCCC2)=NC1=O)Nc1ccc(C(=O)NCc2ccc(F)cc2)cc1 (centres undefined)	?	-2.2%	?	·	-15.2%
CCN(CC)CCN(Cc1cc2cc(C)ccc2[nH]c1=O)C(=S)NCc1ccco1	?	0.6%	6.57µM*	23.9%	3.3%
Cc1ccccc1N1C(=O)C(Cl)=C(N2CCN(c3ccccc3)CC2)C1=O	3.7µM*	?	0.0%	-8.4%	0.0%
CC(=N\O)/C(CN(C)C)=N/O	10.4µM*	6.7%	19.7%	?	0.0%
Nc1nnc(SCC(=O)c2ccco2)s1	36.1%	31.2%	19.3%	7.8%	-10.4%
O=c1[nH]c2cc3c(cc2cc1C(c1nnnn1CC1CCCO1)N1CCCCCC1)OCCO3 (centres undefined)	·	0.0%	-32.3%	-3.8%	31.6µM*
Cc1cc(C)c2nc(N(Cc3cccnc3)C(=O)c3cccs3)sc2c1	·	·	·	·	-3.4%
O=C(O)c1nnn(-c2cc(C(F)(F)F)cc(C(F)(F)F)c2)c1-c1ccccc1	12.0%	-0.5%	-5.5%	2.0%	33.4%
O=C(Nc1cccc(C(F)(F)F)c1)C1CCCN1S(=O)(=O)c1cccc2cccnc12 (centres undefined)	10.4µM*	-2.4%	?	?	23.2%
COc1ccccc1-c1nc(S(=O)(=O)c2ccccc2)c(N2CCC(C)CC2)o1	·	·	·	·	1.8%
CCC(C(=O)O)C1OC(C(C)C(O)C(C)C(=O)C(CC)C2OC3(C=CC(O)C4(CCC(C)(C5CCC(O)(CC)C(C)O5)O4)O3)C(C)CC2C)C(C)CC1C (centres undefined)	0.0338µM*	·	0.0536µM*	·	·
ClCc1nnc(-c2cc3c(s2)CCCC3)o1	10.4µM*	10.8%	?	·	-8.0%
Cc1cc(NS(=O)(=O)c2ccc(NC(=O)/C=C/c3ccccc3)cc2)nc(C)n1	·	10.8%	·	·	·
COc1ccccc1NC(=O)C(CC(C)C)NC(=O)C1CCCCC1 (centres undefined)	8.28µM*	-1.3%	·	-5.0%	2.2%
COc1ccc(N(CC(=O)N2CCc3ccccc3C2)S(=O)(=O)c2c(C)nn(C)c2C)cc1	1.17µM*	0.5%	·	-14.5%	2.2%
CCOC(=O)C1=C(C)N(C)C(=S)NC1c1c(OCC)ccc2ccccc12 (centres undefined)	?	2.0%	?	-31.0%	·
O=C1N(Cc2cccnc2)C[C@@H]2C[C@@H](c3ccc4nonc4c3)N3CCC[C@@]123	23.5%	-12.8%	1.7%	7.3%	28.2µM*
Fc1ccc(COc2ccc(Br)cc2CNCc2ccncc2)cc1	?	-4.8%	8.28µM*	-31.3%	0.0%
Cc1cccc[n+]1C1C(c2ccccc2)C(C#N)=C(C(=C=[N-])C#N)NC1(O)C1CC1 (centres undefined)	?	-2.2%	?	?	5.62µM*
OCCC1CN(Cc2ccc(-n3cccn3)cc2)CCN1Cc1ccccc1 (centres undefined)	8.28µM*	0.7%	-9.9%	-1.0%	-19.3%
CCCCNCC(O)(c1ccc(Cl)cc1)c1ccc(Cl)cc1	2.33µM*	-8.1%	13.1µM*	·	0.0%
Cn1cccc1/C=N/N1CCN(Cc2ccccc2)CC1	14.2%	-16.7%	-10.1%	2.3%	-29.0%
CC(C)c1ccc(S(=O)(=O)c2nnn3c2nc(NCc2cccs2)c2sccc23)cc1	·	·	·	·	3.6%
COCCNc1nc2nonc2nc1N1C[C@H]2CC[C@H]1C2	10.4µM*	-0.5%	11.7%	0.1%	-2.4%
